Measured values as given in the supplement of paper PMC8253809.

How the values were obtained:
Assay in all cases: growth inhibition (% activity, log2 RLU normalised to DMSO / staurosporine); higher = more growth inhibition
Conditions in all cases: 33 µM
DIPGX29 = test system: DIPGX29 (H3.3 K27M diffuse intrinsic pontine glioma line)
Outline: (§1)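 Cells (pHGG lines and H9-derived neural stem cells) were plated on Geltrex-coated 384-well plates and exposed to approved drugs at a single final concentration of about 33 μM, in triplicate, for 7 days at 37 °C, 5% CO2. Log2-transformed CellTiter-Glo luminescence was normalised per plate to % activity between solvent and positive control wells, and the growth-inhibition value is the median over replicates.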

DIPGX37 = test system: DIPGX37 (H3.3 K27M diffuse intrinsic pontine glioma line)
Outline: as §1

DIPGX7 = test system: DIPGX7 (H3.3 K27M diffuse intrinsic pontine glioma line)
Outline: as §1

DIPGX9 = test system: DIPGX9 (diffuse intrinsic pontine glioma line)
Outline: as §1

HGGX39 = test system: HGGX39 (paediatric high-grade glioma line)
Outline: as §1

HGGX6 = test system: HGGX6 (H3.3 G34R paediatric high-grade glioma line)
Outline: as §1

HNSC = test system: HNSC
Outline: as §1

SUDIPGIV = test system: SUDIPGIV (diffuse intrinsic pontine glioma line)
Outline: as §1

SUDIPGVI = test system: SUDIPGVI (diffuse intrinsic pontine glioma line)
Outline: as §1

SUDIPGXIII = test system: SUDIPGXIII (diffuse intrinsic pontine glioma line)
Outline: as §1

CCCCc1oc2ccccc2c1C(=O)c1cc(I)c(OCCN(CC)CC)c(I)c1
growth inhibition (DIPGX29): 11.5%
growth inhibition (DIPGX37): 3.87%
growth inhibition (DIPGX7): 16.3%
growth inhibition (DIPGX9): 3.8%
growth inhibition (HGGX39): 8.92%
growth inhibition (HGGX6): 12.4%
growth inhibition (HNSC): 34.9%
growth inhibition (SUDIPGIV): 6.94%
growth inhibition (SUDIPGVI): 3.07%
growth inhibition (SUDIPGXIII): 7.05%

CN(C)c1ccc(C(=C2C=CC(=[N+](C)C)C=C2)c2ccc(N(C)C)cc2)cc1
growth inhibition (DIPGX29): 39.6%
growth inhibition (DIPGX37): 42.1%
growth inhibition (DIPGX7): 42.3%
growth inhibition (DIPGX9): 41.4%
growth inhibition (HGGX39): 51.4%
growth inhibition (HGGX6): 48.2%
growth inhibition (HNSC): 72.2%
growth inhibition (SUDIPGIV): 43.1%
growth inhibition (SUDIPGVI): 50%
growth inhibition (SUDIPGXIII): 74.4%

NC(=O)N/N=C/c1ccc([N+](=O)[O-])o1
growth inhibition (DIPGX29): 0.652%
growth inhibition (DIPGX37): 0.147%
growth inhibition (DIPGX7): 0.615%
growth inhibition (DIPGX9): 0.733%
growth inhibition (HGGX39): 1.49%
growth inhibition (HGGX6): 0.622%
growth inhibition (HNSC): 2.46%
growth inhibition (SUDIPGIV): -1.17%
growth inhibition (SUDIPGVI): 1.04%
growth inhibition (SUDIPGXIII): -0.395%

CN(N=O)C(=O)N[C@H]1C(O)O[C@H](CO)[C@@H](O)[C@@H]1O (mixture of isomers)
growth inhibition (DIPGX29): 0.875%
growth inhibition (DIPGX37): 2.37%
growth inhibition (DIPGX7): 2.05%
growth inhibition (DIPGX9): 1.8%
growth inhibition (HGGX39): 0.924%
growth inhibition (HGGX6): 2.69%
growth inhibition (HNSC): 2.82%
growth inhibition (SUDIPGIV): 1.45%
growth inhibition (SUDIPGVI): 2.34%
growth inhibition (SUDIPGXIII): 0.628%

Cc1cc(C(C)(C)C)c(O)c(C)c1CC1=NCCN1
growth inhibition (DIPGX29): 0.231%
growth inhibition (DIPGX37): 3.01%
growth inhibition (DIPGX7): 1.52%
growth inhibition (DIPGX9): 2.19%
growth inhibition (HGGX39): 1.3%
growth inhibition (HGGX6): 0.112%
growth inhibition (HNSC): 0.146%
growth inhibition (SUDIPGIV): 1.18%
growth inhibition (SUDIPGVI): 1.88%
growth inhibition (SUDIPGXIII): 0.459%

O=S(=O)(O)c1cc(O)ccc1O
growth inhibition (DIPGX29): -4.18%
growth inhibition (DIPGX37): -4.39%
growth inhibition (DIPGX7): -0.642%
growth inhibition (DIPGX9): -3.41%
growth inhibition (HGGX39): -5.27%
growth inhibition (HGGX6): -3.97%
growth inhibition (HNSC): 13.9%
growth inhibition (SUDIPGIV): -3.95%
growth inhibition (SUDIPGVI): -12.4%
growth inhibition (SUDIPGXIII): 1.53%

N=C(N)c1ccc2cc(OC(=O)c3ccc(N=C(N)N)cc3)ccc2c1
growth inhibition (DIPGX29): -0.193%
growth inhibition (DIPGX37): -3.07%
growth inhibition (DIPGX7): -0.0416%
growth inhibition (DIPGX9): -0.893%
growth inhibition (HGGX39): -0.167%
growth inhibition (HGGX6): 1.06%
growth inhibition (HNSC): 2.26%
growth inhibition (SUDIPGIV): 1.8%
growth inhibition (SUDIPGVI): 0.556%
growth inhibition (SUDIPGXIII): -0.295%

CCN(CC)CCOCCOC(=O)C(CC)(CC)c1ccccc1
growth inhibition (DIPGX29): 7.78%
growth inhibition (DIPGX37): 4.64%
growth inhibition (DIPGX7): 14.3%
growth inhibition (DIPGX9): 2.65%
growth inhibition (HGGX39): 9.22%
growth inhibition (HGGX6): 10.7%
growth inhibition (HNSC): 6.61%
growth inhibition (SUDIPGIV): 2.41%
growth inhibition (SUDIPGVI): 4.8%
growth inhibition (SUDIPGXIII): -0.0734%

NS(=O)(=O)c1cc2c(cc1Cl)NCNS2(=O)=O
growth inhibition (DIPGX29): -1.36%
growth inhibition (DIPGX37): -0.293%
growth inhibition (DIPGX7): -0.977%
growth inhibition (DIPGX9): 0.545%
growth inhibition (HGGX39): 0.937%
growth inhibition (HGGX6): -0.432%
growth inhibition (HNSC): -1.69%
growth inhibition (SUDIPGIV): -0.42%
growth inhibition (SUDIPGVI): 0.531%
growth inhibition (SUDIPGXIII): 1.25%

CC(C)(C)CC(C)(C)c1ccc(OCCOCC[N+](C)(C)Cc2ccccc2)cc1
growth inhibition (DIPGX29): 65.1%
growth inhibition (DIPGX37): 71.8%
growth inhibition (DIPGX7): 69%
growth inhibition (DIPGX9): 43.5%
growth inhibition (HGGX39): 64.3%
growth inhibition (HGGX6): 43.9%
growth inhibition (HNSC): 82.7%
growth inhibition (SUDIPGIV): 47.1%
growth inhibition (SUDIPGVI): 64.5%
growth inhibition (SUDIPGXIII): 73.4%

NCC(=O)CCC(=O)O
growth inhibition (DIPGX29): -0.565%
growth inhibition (DIPGX37): 0.832%
growth inhibition (DIPGX7): -1.28%
growth inhibition (DIPGX9): 0.54%
growth inhibition (HGGX39): 0.759%
growth inhibition (HGGX6): 1.54%
growth inhibition (HNSC): -1.87%
growth inhibition (SUDIPGIV): 0.45%
growth inhibition (SUDIPGVI): 0.00902%
growth inhibition (SUDIPGXIII): 0.537%

CC(=O)OCC(=O)[C@H]1CC[C@H]2[C@@H]3CCC4=CC(=O)CC[C@]4(C)[C@H]3CC[C@]12C
growth inhibition (DIPGX29): -1.69%
growth inhibition (DIPGX37): -0.592%
growth inhibition (DIPGX7): -0.0117%
growth inhibition (DIPGX9): -0.0895%
growth inhibition (HGGX39): 1.53%
growth inhibition (HGGX6): -0.537%
growth inhibition (HNSC): -2.47%
growth inhibition (SUDIPGIV): -2%
growth inhibition (SUDIPGVI): -0.651%
growth inhibition (SUDIPGXIII): 5.18%

O=C(C[S+]([O-])Cc1ccco1)NC/C=C\COc1cc(CN2CCCCC2)ccn1 (stereo not given)
growth inhibition (DIPGX29): -1.37%
growth inhibition (DIPGX37): -2.72%
growth inhibition (DIPGX7): 0.0817%
growth inhibition (DIPGX9): -0.604%
growth inhibition (HGGX39): -0.28%
growth inhibition (HGGX6): 0.0479%
growth inhibition (HNSC): -2.82%
growth inhibition (SUDIPGIV): -2.24%
growth inhibition (SUDIPGVI): -1.66%
growth inhibition (SUDIPGXIII): -2.4%

CC[C@H]1OC(=O)C[C@@H](O)[C@H](C)[C@@H](O[C@@H]2O[C@H](C)[C@@H](O)[C@H](N(C)C)[C@H]2O)[C@@H](CCN2C[C@H](C)C[C@H](C)C2)C[C@@H](C)C(=O)/C=C/C(C)=C/[C@@H]1CO[C@@H]1O[C@H](C)[C@@H](O)[C@@H](OC)[C@H]1OC
growth inhibition (DIPGX29): -3.18%
growth inhibition (DIPGX37): -1.96%
growth inhibition (DIPGX7): -0.192%
growth inhibition (DIPGX9): -2.36%
growth inhibition (HGGX39): -3.76%
growth inhibition (HGGX6): -3.98%
growth inhibition (HNSC): 3.6%
growth inhibition (SUDIPGIV): -3.04%
growth inhibition (SUDIPGVI): -5.87%
growth inhibition (SUDIPGXIII): 1.2%

CCCCCCCCCCCCCCCC[N+](C)(C)CCN(Cc1ccc(OC)cc1)c1ncccn1
growth inhibition (DIPGX29): 59.2%
growth inhibition (DIPGX37): 55.6%
growth inhibition (DIPGX7): 57.6%
growth inhibition (DIPGX9): 55.3%
growth inhibition (HGGX39): 59.2%
growth inhibition (HGGX6): 62%
growth inhibition (HNSC): 57.8%
growth inhibition (SUDIPGIV): 57.6%
growth inhibition (SUDIPGVI): 56.7%
growth inhibition (SUDIPGXIII): 42.9%

O=C1O[C@H]([C@@H](O)CO)C([O-])=C1O.[Na+]
growth inhibition (DIPGX29): -5.78%
growth inhibition (DIPGX37): -2.29%
growth inhibition (DIPGX7): -0.532%
growth inhibition (DIPGX9): -4%
growth inhibition (HGGX39): -3.28%
growth inhibition (HGGX6): -5.19%
growth inhibition (HNSC): 6.78%
growth inhibition (SUDIPGIV): -3.14%
growth inhibition (SUDIPGVI): -6.63%
growth inhibition (SUDIPGXIII): 2.95%

Cc1cccc(C)c1OCC(C)N (stereo not given)
growth inhibition (DIPGX29): -3.9%
growth inhibition (DIPGX37): -0.481%
growth inhibition (DIPGX7): -1.91%
growth inhibition (DIPGX9): -1.51%
growth inhibition (HGGX39): -0.858%
growth inhibition (HGGX6): -1.81%
growth inhibition (HNSC): -4.52%
growth inhibition (SUDIPGIV): -0.767%
growth inhibition (SUDIPGVI): -2.5%
growth inhibition (SUDIPGXIII): 0.823%
